Measured values taken from PubChem BioAssay (NCI).
Compounds without any hit were thinned out: in the full panel of roughly 79,000, 15% have a hit. The source made the active and inactive calls. Cut-off read from the data, not from the text of the source: active = growth inhibition above about 70%; inactive = the rest.

Assay: NCI Yeast Anticancer Drug Screen. Data for the sgs1 mgt1 strain (AID 161);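 note: 0% = growth of cultures given vehicle only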
Details: S. cerevisiae sgs1 mgt1 strain, at 5.0 µM (retest, dose inferred, filed as 0.5), stronger effect = higher value
Summary of the method: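 Percent growth inhibition was derived by comparing compound-exposed mutant yeast with vehicle-exposed cultures. The strain carries alterations in DNA damage repair.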

Row | Compound | growth inhibition
1 | Cc1ccc(/C=C2\CCCC(CN3CCCCC3)C2=O)cc1 (stereo not drawn) | 30% (inactive)
2 | Oc1ccc(CCCCCc2ccc(O)cc2)cc1 | 17% (inactive)
3 | COC(=O)c1ccccc1CC(Cc1ccc2c(c1)CCC2)C(=O)OC (stereo not drawn) | 10% (inactive)
4 | CN=C1NS(=O)(=O)c2ccccc21 | 4% (inactive)
5 | CCCCC/C(=C/C=C/c1ccc(Cl)cc1)CN(C)C | 49% (inactive)
6 | O=S(=O)(O)c1ccc2c(c1)C1C(C3C2C2(Cl)C(Cl)=C(Cl)C3(Cl)C2(Cl)Cl)C2(Cl)C(Cl)=C(Cl)C1(Cl)C2(Cl)Cl (stereo not drawn) | -19% (inactive)
7 | Cc1ccc(S(=O)(=O)N/N=C/c2oc(-c3cccc([N+](=O)[O-])c3)c(-c3cccc([N+](=O)[O-])c3)c2[N+](=O)[O-])cc1 | 50% (inactive)
8 | CCN(CC)C(C)(C)C(=O)/C=C/c1ccc(Cl)cc1 | 24% (inactive)
9 | Fc1ccc(NC(=S)SCc2ccc(Cl)c(Cl)c2)c(F)c1 | 6% (inactive)
10 | CC[C@@]1(OP(=O)(O)O)C(=O)OCc2c1cc1n(c2=O)Cc2cc3ccccc3nc2-1 | 6% (inactive)
11 | CC(C)C1=CC2=CCC3C(C)(C(=O)O)CCCC3(C)C2CC1 (stereo not drawn) (tested in a mixture with another compound) | -13% (inactive)
12 | C=CCSc1nc2ccccc2c(=O)n1Cc1ccco1 | 33% (inactive)
13 | COC(=O)c1c(C)cccc1C1CN=NC12Cc1ccc(C)c(C)c1C2=O (stereo not drawn) | 13% (inactive)
14 | CC(=O)N=C1N(/C=C2\C(=O)Oc3ccccc3C2=O)C(=O)/C(=C/c2cccc(Cl)c2Cl)N1C | -12% (inactive)
15 | O=C1NC(CSSCC2NC(=O)N(c3ccccc3)C2=O)C(=O)N1c1ccccc1 (stereo not drawn) | 16% (inactive)
16 | CCCCCCCCCCCCOP(=O)(N1CC1(C)C)N1CC1(C)C (stereo not drawn) | 1% (inactive)
17 | Cc1cccc(/C=N/NC(=S)Nc2ccc(Cl)cc2)n1 | -5% (inactive)
18 | CN1CCCCC1c1cc2c3ccccc3ccn2c1-c1ccccc1 (stereo not drawn) | 75% (active)
19 | CN(Cc1ccccc1)CC(O)c1cc(-c2ccc(Cl)cc2)nc2ccccc12 (stereo not drawn) | 24% (inactive)
20 | OC1CCN(c2c3ccccc3nc3ccccc23)CC1 | 32% (inactive)

Row | Compound | growth inhibition
21 | CCC1=C(c2ccc(OC(C)=O)cc2)Cc2cc(OC(C)=O)ccc21 | -3% (inactive)
22 | Cc1cccc(C)c1NC(=O)CSC(N)=O | 0% (inactive)
23 | c1ccc([B-](c2ccccc2)(c2ccccc2)c2ccccc2)cc1 | 0% (inactive)
24 | [Fe+2].c1cc[cH-]c1.c1ccc(-c2ccc[cH-]2)cc1 | -6% (inactive)
25 | O=C(CC1(O)CCCCC1)OC1CCCC1 | 1% (inactive)
26 | OC1(c2ccccc2)c2ccccc2Sc2ccccc21 | 3% (inactive)
27 | CC(CN(C)C)C(=O)/C=C/c1ccc(C(C)C)cc1 (stereo not drawn) | 9% (inactive)
28 | CSc1cccc(N2C(=O)C=CC2=O)c1 | 100% (active)
29 | O=c1c2ccccc2nc(-c2ccccc2)n1NC(=S)Nc1ccc(Cl)cc1[N+](=O)[O-] | 4% (inactive)
30 | COc1ccc(OC(C)=O)c2c1CCC=CC2=O | 18% (inactive)
31 | CC(=O)Nc1ccc2c(c1)Cc1cccc(F)c1-2 | 14% (inactive)
32 | CCC(c1ccc(O)cc1)C(O)(CC)c1ccc(O)cc1 (stereo not drawn) | -3% (inactive)
33 | Cn1c(-c2ccccc2)c(CCNC(=O)C2CCC2)c2ccccc21 | 12% (inactive)
34 | FC(F)(F)c1ccccc1NC(=S)SCc1ccco1 | 1% (inactive)
35 | O=[N+]([O-])C1=Cc2cc(Cl)ccc2OC1c1cccc2ccccc12 (stereo not drawn) | 97% (active)
36 | NC(=O)c1c(Cl)nc2n1CCS2 | -2% (inactive)
37 | CCCCCC(C)C1=NC(C)(C)CC(C)O1 (stereo not drawn) | -64% (inactive)
38 | CCCCCCCCCCCCCCCCN(C)c1ccc(S(=O)(=O)O)cc1[N+](=O)[O-] | 50% (inactive)
39 | O=C(c1cccnc1)N(C1CCCCC1)C1CCCCC1 | 2% (inactive)

Same assay, conditions: S. cerevisiae sgs1 mgt1 strain, at 50.0 µM (retest, dose inferred, filed as 5.0), stronger effect = higher value

Row | Compound | growth inhibition
40 | Cc1ccc(/C=C2\CCCC(CN3CCCCC3)C2=O)cc1 (stereo not drawn) | 99% (active)
41 | Oc1ccc(CCCCCc2ccc(O)cc2)cc1 | 100% (active)
42 | COC(=O)c1ccccc1CC(Cc1ccc2c(c1)CCC2)C(=O)OC (stereo not drawn) | 20% (inactive)
43 | CN=C1NS(=O)(=O)c2ccccc21 | -1% (inactive)
44 | CCCCC/C(=C/C=C/c1ccc(Cl)cc1)CN(C)C | 98% (active)
45 | O=S(=O)(O)c1ccc2c(c1)C1C(C3C2C2(Cl)C(Cl)=C(Cl)C3(Cl)C2(Cl)Cl)C2(Cl)C(Cl)=C(Cl)C1(Cl)C2(Cl)Cl (stereo not drawn) | 77% (active)
46 | Cc1ccc(S(=O)(=O)N/N=C/c2oc(-c3cccc([N+](=O)[O-])c3)c(-c3cccc([N+](=O)[O-])c3)c2[N+](=O)[O-])cc1 | 50% (inactive)
47 | CCN(CC)C(C)(C)C(=O)/C=C/c1ccc(Cl)cc1 | 87% (active)
48 | Fc1ccc(NC(=S)SCc2ccc(Cl)c(Cl)c2)c(F)c1 | 98% (active)
49 | CC[C@@]1(OP(=O)(O)O)C(=O)OCc2c1cc1n(c2=O)Cc2cc3ccccc3nc2-1 | -37% (inactive)
50 | CC(C)C1=CC2=CCC3C(C)(C(=O)O)CCCC3(C)C2CC1 (stereo not drawn) (tested in a mixture with another compound) | 88% (active)
51 | C=CCSc1nc2ccccc2c(=O)n1Cc1ccco1 | 59% (inactive)
52 | COC(=O)c1c(C)cccc1C1CN=NC12Cc1ccc(C)c(C)c1C2=O (stereo not drawn) | 56% (inactive)
53 | CC(=O)N=C1N(/C=C2\C(=O)Oc3ccccc3C2=O)C(=O)/C(=C/c2cccc(Cl)c2Cl)N1C | 8% (inactive)
54 | O=C1NC(CSSCC2NC(=O)N(c3ccccc3)C2=O)C(=O)N1c1ccccc1 (stereo not drawn) | 99% (active)
55 | CCCCCCCCCCCCOP(=O)(N1CC1(C)C)N1CC1(C)C (stereo not drawn) | 67% (inactive)
56 | Cc1cccc(/C=N/NC(=S)Nc2ccc(Cl)cc2)n1 | 98% (active)
57 | CN1CCCCC1c1cc2c3ccccc3ccn2c1-c1ccccc1 (stereo not drawn) | 94% (active)
58 | CN(Cc1ccccc1)CC(O)c1cc(-c2ccc(Cl)cc2)nc2ccccc12 (stereo not drawn) | 100% (active)
59 | OC1CCN(c2c3ccccc3nc3ccccc23)CC1 | 94% (active)

Row | Compound | growth inhibition
60 | CCC1=C(c2ccc(OC(C)=O)cc2)Cc2cc(OC(C)=O)ccc21 | 72% (active)
61 | Cc1cccc(C)c1NC(=O)CSC(N)=O | 22% (inactive)
62 | c1ccc([B-](c2ccccc2)(c2ccccc2)c2ccccc2)cc1 | -3% (inactive)
63 | [Fe+2].c1cc[cH-]c1.c1ccc(-c2ccc[cH-]2)cc1 | 47% (inactive)
64 | O=C(CC1(O)CCCCC1)OC1CCCC1 | 0% (inactive)
65 | OC1(c2ccccc2)c2ccccc2Sc2ccccc21 | 97% (active)
66 | CC(CN(C)C)C(=O)/C=C/c1ccc(C(C)C)cc1 (stereo not drawn) | 93% (active)
67 | CSc1cccc(N2C(=O)C=CC2=O)c1 | 100% (active)
68 | O=c1c2ccccc2nc(-c2ccccc2)n1NC(=S)Nc1ccc(Cl)cc1[N+](=O)[O-] | 15% (inactive)
69 | COc1ccc(OC(C)=O)c2c1CCC=CC2=O | 93% (active)
70 | CC(=O)Nc1ccc2c(c1)Cc1cccc(F)c1-2 | 3% (inactive)
71 | CCC(c1ccc(O)cc1)C(O)(CC)c1ccc(O)cc1 (stereo not drawn) | 35% (inactive)
72 | Cn1c(-c2ccccc2)c(CCNC(=O)C2CCC2)c2ccccc21 | 12% (inactive)
73 | FC(F)(F)c1ccccc1NC(=S)SCc1ccco1 | 45% (inactive)
74 | O=[N+]([O-])C1=Cc2cc(Cl)ccc2OC1c1cccc2ccccc12 (stereo not drawn) | 86% (active)
75 | NC(=O)c1c(Cl)nc2n1CCS2 | 1% (inactive)
76 | CCCCCC(C)C1=NC(C)(C)CC(C)O1 (stereo not drawn) | -68% (inactive)
77 | CCCCCCCCCCCCCCCCN(C)c1ccc(S(=O)(=O)O)cc1[N+](=O)[O-] | 62% (inactive)
78 | O=C(c1cccnc1)N(C1CCCCC1)C1CCCCC1 | 6% (inactive)
